From PubChem BioAssay (NCATS)
Results filed as inconclusive are left out. Calls follow the shape of the dose curve; as a rule, active = well fitted curve in either direction with a large enough effect (not every such curve was filed as active); inconclusive = small, poorly fitted or top-dose-only effect, or another doubt; inactive = flat fitted curve, though single readings scatter.

Assay: NFAT Signaling Pathway (AID 444);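 also: carbachol stimulus at about its EC50 of 1 µM final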
Settings: Jurkat NFAT-bla M1, carbachol, beta-lactamase ratio, 5 h; at 7.69 µM (top of the series) unless noted
Outline: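 Jurkat cells with NFAT-driven β-lactamase reporter and co-expressed M1 receptor, stimulated with carbachol (final 1 uM, ~EC50), compound titration, 5 h at 37 °C. CCF4 loaded 1 h at RT; 460/530 nm ratio gave %activity and AC50.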
% is scaled to controls: 0 for no effect and ±100 for the full control effect.

Activity change, negative = inhibition, inactive:
O=C(c1cnccn1)N1CCC2(CCCN(c3ncccn3)C2)CC1 13.2%
COCCNc1nc(-c2ccccc2C(F)(F)F)nc2ccccc12 5.96%
COc1ccc(NC(=O)N2CC3(CCN(C(=O)c4cccc(F)c4)CC3)C2)cc1 -1.23%
COc1ccc(NC(=O)N2CCCC3(CCN(C(=O)c4cccc(F)c4)CC3)C2)cc1 -25.3%
Oc1cc2c(c(Cl)c1O)CCNC[C@H]2c1ccccc1 -20.4% [at 38 µM]
COc1ccc(Oc2ncc3nc(-c4cccs4)c(=O)n(Cc4cccs4)c3n2)cc1 -3.5%
c1ccc(-c2ccc(N3CCCC4(CCNCC4)C3)cc2)cc1 24.2%
COc1cccc(Nc2ncc3nc(-c4ccc(F)cc4)c(=O)n(C[C@H]4CCCO4)c3n2)c1 -9.67%
CC(C)NC(=O)N1CC[C@@]2(CCCN(C(=O)c3ccco3)C2)C1 5.58%
O=c1c(-c2ccc(Cl)cc2)nc2cnc(N3CCOCC3)nc2n1C1CC1 -4.43%
O=c1c(-c2ccc(Cl)cc2)nc2cncnc2n1Cc1ccc(F)cc1 5.72%
COc1cccc(Cn2c(=O)c(C)nc3cnc(OCc4ccccc4)nc32)c1 -16.9%
COC(=O)N1CCC2(CCN(C(=O)Nc3cccc(F)c3)CC2)CC1 -11.6%
COc1ncc2nc(CCc3ccccc3)c(=O)n(CCC#N)c2n1 -10.8%
COc1ccc(Oc2ncc3ncc(=O)n(CCc4ccccc4)c3n2)cc1 -16.6%
O=C(Oc1ccccc1)N1CCC2(CCCN(c3ncccn3)C2)CC1 -6.42%
COc1cccc(Cn2c(=O)c(CCc3ccccc3)nc3cnc(OC)nc32)c1 -14.6%
COc1ccc(Oc2ncc3nc(-c4ccccc4)c(=O)n(Cc4cccs4)c3n2)cc1 -1.01%
O=c1c(-c2cccs2)nc2cncnc2n1C1CC1 -2.79%
COc1ccccc1-c1nc(N(C)Cc2ccco2)c2ccccc2n1 -21.3%
COc1ccccc1CNc1nc(-c2ccc(N(C)C)cc2)nc2ccccc12 -29.6%
COc1ccc(NC(=O)N2CCC3(CC2)CCN(C(=O)c2cccc(F)c2)CC3)cc1 8.11%
COc1ncc2nc(-c3ccc(Cl)cc3)c(=O)n(CCc3ccccc3)c2n1 -9.46%
O=C(c1cccc(F)c1)N1CCC2(CC1)CCN(c1ccc(-c3ccccc3)cc1)CC2 0.978%

Assay: Stat Signaling Pathway (AID 446);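 also: ME-180 cervical cancer cells given 40 pM IL-6 alongside compound; SIE-controlled beta-lactamase reporter measured as 460/530 nm FRET emission ratio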
Settings: ME-180 (cervical carcinoma) SIE beta-lactamase reporter, IL-6 stimulated, 5 h; at 7.69 µM (top of the series) unless noted
Outline: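 Compound effects on IL-6-induced STAT reporter activity were measured in ME-180 cells. After overnight culture, cells were co-treated with 40 pM IL-6 for 5 hrs before beta-lactamase substrate loading at room temperature.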

activity, negative = inhibition, inactive:
O=C(c1cnccn1)N1CCC2(CCCN(c3ncccn3)C2)CC1 -0.387%
COCCNc1nc(-c2ccccc2C(F)(F)F)nc2ccccc12 15.8%
COc1ccc(NC(=O)N2CC3(CCN(C(=O)c4cccc(F)c4)CC3)C2)cc1 0.388%
COc1ccc(NC(=O)N2CCCC3(CCN(C(=O)c4cccc(F)c4)CC3)C2)cc1 -10.9%
c1ccc(-c2ccc(N3CCCC4(CCNCC4)C3)cc2)cc1 -2.12%
COc1cccc(Nc2ncc3nc(-c4ccc(F)cc4)c(=O)n(C[C@H]4CCCO4)c3n2)c1 -5.57%
CC(C)NC(=O)N1CC[C@@]2(CCCN(C(=O)c3ccco3)C2)C1 8.1%
O=c1c(-c2ccc(Cl)cc2)nc2cnc(N3CCOCC3)nc2n1C1CC1 26.7%
O=c1c(-c2ccc(Cl)cc2)nc2cncnc2n1Cc1ccc(F)cc1 -2.95%
O=C(c1cnccn1)N1CCC2(CC1)CN(Cc1cc(C(F)(F)F)cc(C(F)(F)F)c1)C2 -1.36%
COc1cccc(Cn2c(=O)c(C)nc3cnc(OCc4ccccc4)nc32)c1 -3.44%
COc1ccc(C(=O)N2CCC3(CCN(C(=O)Nc4cccc(C#N)c4)CC3)CC2)cc1 -23.9%
COC(=O)N1CCC2(CCN(C(=O)Nc3cccc(F)c3)CC2)CC1 22.8%
COc1ncc2nc(CCc3ccccc3)c(=O)n(CCC#N)c2n1 -4.61%
COc1ccc(Oc2ncc3ncc(=O)n(CCc4ccccc4)c3n2)cc1 3.46%
O=C(Nc1cccc(F)c1)N1CCCC2(CCN(C(=O)c3cccc(F)c3)CC2)C1 -9.43%
O=C(c1cnccn1)N1CCC2(CCCN(c3ccccn3)C2)CC1 1.23%
O=S(=O)(c1ccccc1)N1CCC2(CCCN(Cc3cc(C(F)(F)F)cc(C(F)(F)F)c3)C2)CC1 5.03%
O=C(Oc1ccccc1)N1CCC2(CCCN(c3ncccn3)C2)CC1 -23.6%
COc1cccc(Cn2c(=O)c(CCc3ccccc3)nc3cnc(OC)nc32)c1 1.12%
COc1ccc(Oc2ncc3nc(-c4ccccc4)c(=O)n(Cc4cccs4)c3n2)cc1 -3.78%
O=c1c(-c2cccs2)nc2cncnc2n1C1CC1 -5.35%
COc1ccccc1-c1nc(N(C)Cc2ccco2)c2ccccc2n1 8.04%
COc1ccccc1CNc1nc(-c2ccc(N(C)C)cc2)nc2ccccc12 20.3%
CCNc1ncc2nc(-c3cccc(C#N)c3)c(=O)n(C)c2n1 30%
COc1ccc(NC(=O)N2CCC3(CC2)CCN(C(=O)c2cccc(F)c2)CC3)cc1 0.897%
COc1ncc2nc(-c3ccc(Cl)cc3)c(=O)n(CCc3ccccc3)c2n1 1.11%
O=C(c1cccc(F)c1)N1CCC2(CC1)CCN(c1ccc(-c3ccccc3)cc1)CC2 -7.26%
